Spn MK inh: blocks S. pneumoniae mevalonate kinase | inhibition, % at 10 µM | purified MK, PK/LDH-coupled NADH absorbance 340 nm | actives 0.48% (n = 65,000) | AID 555;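 active = ranked among the strongest by inhibition in the single 10 µM screen, a fixed top-ranked set picked for dose follow-up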
A340 absorber: compounds absorbing at 340 nm; fold change at 10 µM; AID 708; compound absorbance at 340 nm, fold over control; 65,000 tested, under 10 active;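 active = at 10 µM dose, initial 340 nm absorbance at least 2 fold that of control wells; inactive = change under 2 fold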;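 also: initial absorbance extrapolated from kinetic A340 decline of NADH oxidation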
NADH coupling: inhibition of NAD/NADH coupling enzymes, library profiling; coupled PK/LDH NADH assays, four targets; IC50, µM (doses to about 10 µM); actives 0.02% (n = 65,000); AID 774;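 active = single-dose screening hits from any of four coupled enzyme assays that gave an IC50 when retested across doses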;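 also: the DPM-DC format reads NADH fluorescence rather than 340 nm absorbance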
PMK inhibit: blocks S. pneumoniae phosphomevalonate kinase. actives 0.49% (n = 65,000). AID 539. inhibition, % at 10 µM. purified PMK, PK/LDH-coupled NADH absorbance 340 nm;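 active = top-ranked compounds by inhibition in the single 10 µM screen, taking a fixed number of the strongest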
Spn DPM-DC inh: inhibitors of Streptococcus pneumoniae diphosphomevalonate decarboxylase; AID 556; actives 0.49% (n = 65,000); calls only at 10 µM; purified DPM-DC, PK/LDH coupled NADH fluorescence;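 active = the 320 compounds with the highest percent inhibition in the single-dose primary screen, excluding strongly autofluorescent ones, cut at about 32% in these data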;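 also: kinetic rate of NADH fluorescence loss reporting ADP formed by the decarboxylase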
Fluor 339 460: intrinsic fluorescence of library compounds, ex339/em460 – biochemical, MLSMR library, data from DPM-DC assay, artefact control, profiling panel; compound autofluorescence, ex339/em460 nm, NADH buffer; hits give high values; 1 = no-compound wells, NADH background; fluorescence fold increase at 10 µM; actives 5.5% (n = 65,000);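 active = at 10 µM, mean starting fluorescence two-fold or more over control wells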;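 also: signal is the first read of a kinetic run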
Of the large screens only hits and unclear results are named; the others gave an inactive call. Rows were chosen to be rich in hits. Some 6.8% of all compounds tested hit in one or more screens of this group.

c1ccc2[nH]c(SCc3ccc(-c4nnco4)cc3)nc2c1	none
C=C(C)C1CCC(C)=C1COC(=O)Nc1ccccc1 (configuration not stated)	none
Cc1cc(C)c2c(n1)nn1c(C)c(CCC(=O)NCc3ccco3)c(C)nc21	Fluor 339 460 2.1 (not shown: Spn DPM-DC inh)
CN1c2ccccc2-c2nc3ccccc3n2C1c1ccccn1 (configuration not stated)	Fluor 339 460 2.24 (not shown: Spn DPM-DC inh)
COc1ccc2nc(CC(C)(C)CC(=O)O)c[n+]([O-])c2c1	Fluor 339 460 2.9 (not shown: Spn DPM-DC inh)
Cc1cccc(CNC(=O)c2ccccc2N)c1	Fluor 339 460 3.6 (not shown: Spn DPM-DC inh)
COc1ccc(C(=O)N2CCN(Cc3cc(OC)c(O)c(OC)c3)CC2)cc1OC	none
CN(C(=O)NC(=O)C1=C(N2CCOCC2)/C(=C/c2ccccc2)CC1)S(C)(=O)=O	Fluor 339 460 2.88
Cc1cccc(C)c1NS(=O)(=O)c1c(C)[nH]c(=O)[nH]c1=O	none
Cc1c(C(=O)NC2CC2)oc2ccc(S(=O)(=O)N3CCCCCC3)cc12	Spn DPM-DC inh active
COC(=O)c1ccc(CSc2nc3scc(-c4cccs4)c3c(=O)[nH]2)o1	none
CCOC(=O)COc1ccc2cc(C(=O)OCC)c(=O)oc2c1	Fluor 339 460 2.34 (not shown: Spn DPM-DC inh)
Cc1nnc(NS(=O)(=O)c2ccc(N)cc2)s1	none
CCCCn1c2nc3ccccc3nc2c2c(=O)n(C(C)CC)cnc21 (configuration not stated)	Fluor 339 460 2.1 (not shown: Spn DPM-DC inh)
CC(SC1CCCC1)C(=O)NC(C)(C#N)C(C)C (configuration not stated)	none
Clc1ccc(SCCn2ccnc2)cc1	Spn MK inh 41.0
Cc1ccc2[nH]c(-c3cccc(N)c3)cc2c1	Fluor 339 460 3.8 (not shown: Spn DPM-DC inh)
O=C(Cc1ccccc1)N[C@H](c1ccccc1)P(=O)(O)CO	none
CC1=C(c2ccc(Cl)cc2)[N+](=O)C(C)(C)N1[O-]	none
O=C(Nc1ccc(N2CCOCC2)cc1)c1ccc2nc(-c3ccco3)c(-c3ccco3)nc2c1	none
N#Cc1nc(-c2ccccc2)oc1NCCN1CCCCC1	Fluor 339 460 3.8 (not shown: Spn DPM-DC inh)
CCC(C)NC(=O)c1c(N)n(/N=C/c2cccnc2)c2nc3ccccc3nc12 (configuration not stated)	Fluor 339 460 3.1 (not shown: Spn DPM-DC inh)
CC(=O)Nc1cccc(NC(=O)c2oc3ccccc3c2C)c1	none
Cc1cc(NC(=O)CN2CCc3ccccc3C2)nc2c1c(=O)oc1ccccc12	none
CCc1cc2c(=O)c(-c3nc4ccccc4n3C)c(C)oc2c(CN2CCOCC2)c1O	Fluor 339 460 2.1 (not shown: Spn DPM-DC inh)
CC(C)Cn1cnc2c1c(=O)n(CC(=O)Nc1ccc3c(c1)OCO3)c(=O)n2Cc1ccccc1	none
CC(C)(C)C(=O)CNS(=O)(=O)c1ccc(S(=O)(=O)NC2CCCC2)cc1	none
CC(=O)N=c1c(C#N)cc2c(=O)n3cccc(C)c3nc2n1CC(C)C	Fluor 339 460 3.9 (not shown: Spn DPM-DC inh)
COc1ccc2[nH]c3ccccc3c2c1	none
COc1ccc(OC)c(C2C(C(N)=O)=C(C)Nc3nc(CCCO)nn32)c1 (configuration not stated)	none
COc1ccc(OC)c(C2C3CN(C(C)C)CC=C3C(C#N)=C(N)C2(C#N)C#N)c1 (configuration not stated)	none
Cc1ccc2[nH]c(=O)c(CN(CCN3CCOCC3)C(=O)Nc3ccccc3F)cc2c1	Spn MK inh active
CCC(=O)Nc1c(OC(=O)CC)ccc2c(C)cc(=O)oc12	Fluor 339 460 2.1 (not shown: Spn DPM-DC inh)
COCCCn1c(=N)c(C(=O)NCc2ccc3c(c2)OCO3)cc2c(=O)n3cccc(C)c3nc21	none
O=C(CSc1nc(-c2ccccc2)cs1)N1CCN(C(=O)c2ccco2)CC1	PMK inhibit 29
CCOC(=O)Cc1c(C)c2c(O)cc(O)cc2oc1=O	Fluor 339 460 2.43 (not shown: Spn DPM-DC inh)
Cc1nn(-c2ccccn2)c2c1C(c1ccsc1)C1=C(CCCC1=O)N2 (configuration not stated)	Fluor 339 460 4.9 (not shown: Spn DPM-DC inh)
Cc1oc2c(CN3CCOCC3)c(O)ccc2c(=O)c1-c1ccccc1	Fluor 339 460 3.87 (not shown: Spn DPM-DC inh)
CC1(C(=O)NC2CCCCCCC2)CCC(=O)N1Cc1ccco1 (configuration not stated)	PMK inhibit 31
COc1cc(NC(=O)c2ccc(-c3ccc(Br)cc3)o2)ccc1NC(=O)C(C)C	Fluor 339 460 3.8 (not shown: Spn DPM-DC inh)
COCc1cc(C)nc2sc(C(=O)Nc3nccs3)c(N)c12	Fluor 339 460 2.2 (not shown: Spn DPM-DC inh)
CCOc1ccc2[nH]c(C)c(CN3CCCCC3)c(=O)c2c1	Fluor 339 460 3
COc1cc(CNc2ccc3[nH]c(=O)[nH]c3c2)ccc1OCC(=O)NC(C)(C)C	Fluor 339 460 4.9 (not shown: Spn DPM-DC inh)

High-throughput results as filed in PubChem.
